Shiga inhibitor: inhibitors of Shiga toxin in Vero cells | Vero cells, Shiga toxin protein synthesis inhibition reporter | inhibition, % at 38.7 µM | 290,000 tested, 9.2% active | AID 2315; in the data active = inhibition mostly above about 28%, no sharp cut-off; inactive = mostly below about 43%; also: 0% is about no effect
Pf growth 96h: P. falciparum growth inhibition at 96 hour, primary screen for plastid delayed-death inhibitors | Potency, µM (highest dose often 28.7 µM), for the others: at the top dose activity change, negative = inhibition, most hits filed as inhibitors | P. falciparum luciferase reporter growth, 96 h | 320,000 tested, 6.9% active; also: potency is read from the fitted curve at half-maximal effect; % is scaled to controls: 0 for no effect and ±100 for the full control effect
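Readout is luminescence from an integrated firefly luciferase in P. falciparum. Red cells, 2% hematocrit and 0.05% parasitemia final, were cultured with compound through two parasite generations (96 hours) at 37 C, 5% CO2.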
Cycloheximide cs: counter-screen hit for Shiga toxin inhibitors, cycloheximide | 300,000 tested, 12% active | max response, % | cell reporter, cycloheximide protein synthesis inhibition counterscreen; in the data active = max response mostly above about 13%, no sharp cut-off; inactive = mostly below about 14%; also: read at 38.3 µM for the half of the compounds with a filed dose; 0% is about no effect
HCMV inh: blocks human cytomegalovirus replication; HFF cells, HCMV-luciferase reporter, 72 h; stronger effect = lower value; activity change, negative = inhibition, % at 57.5 µM; 410,000 tested, 4.5% active; in the data active = activity change below about -60%; inconclusive = no clear call, values can overlap the other calls; inactive = above about -39%; also: % is scaled to controls: 0 for no effect and ±100 for the full control effect
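Luciferase read-out from HCMV-luciferase-infected HFFs (MOI 1 PFU/cell) 72 h post infection at 37C; compounds added after 16 h cell attachment; activity normalized between buffer-only basal and Salinomycin (10uM) inhibitor controls.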
Pf growth 48h: inhibits P. falciparum growth in the first generation, 48 h; P. falciparum luciferase growth in erythrocytes, 48 h; Potency, µM (titrated, usually from 28.7 µM), without a hit: top-dose activity change, negative = inhibition, actives largely listed as inhibitors; 310,000 tested, 5.9% active; AID 504832; also: potency is read from the fitted curve at half-maximal effect; % is scaled to controls: 0 for no effect and ±100 for the full control effect
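Firefly luciferase activity from engineered P. falciparum reports growth; inhibitors lower the luminescent signal. Cultures contained 2% hematocrit erythrocytes at 0.1% final parasitemia.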
The depositor's hits bear a star. Shown are actives, neighbours in structure and some others; about 20% of the full set was active somewhere. Unless noted, calls follow the shape of the dose curve; as a rule, active = well fitted inhibition curve with a large enough effect; inconclusive = small, poorly fitted or top-dose-only effect, or another doubt; inactive = no such curve, though single readings can be large or run the other way.

Results for COc1ccc(C2=NCC(C)n3c2c2ccc(C(F)(F)F)cc2[n+]3[O-])cc1 (stereo unspecified) ?
HCMV inh: 3.5

Results for Cc1ccccc1-c1cc(C(=O)NCc2cccc(C(F)(F)F)c2)nn1CC1CC(c2cccc([N+](=O)[O-])c2)=NO1 (stereo unspecified) ?
Pf growth 96h: 6.57µM*; HCMV inh: 3.4; Pf growth 48h: 3.7µM*

Results for Cc1ccc(S(=O)(=O)N2CCN(C(=S)NCC3CCCO3)CC2)cc1 (stereo unspecified) ?
Pf growth 96h: 3.29µM*; HCMV inh: inconclusive; Pf growth 48h: 3.7µM*

What do the screens show for `COc1ccccc1CC(=O)NCc1csc(-c2cccs2)n1`?
Shiga inhibitor: 68.0*; Pf growth 96h: 95.4%; Cycloheximide cs: 46.6*; HCMV inh: 18.5; Pf growth 48h: 97.8%

Results for CCC(CC)C(=O)Nc1cc(C)cc(C)c1 ?
Shiga inhibitor: -15.6; Cycloheximide cs: -2.3; HCMV inh: 21.3; Pf growth 48h: 4.9%

Results for COC(=O)C1=C(C)N(Cc2ccccc2)C(=NCC2CC2)N[C@H]1c1ccc(Br)cc1 ?
Shiga inhibitor: -3.1; Pf growth 96h: inconclusive; Cycloheximide cs: -5.4; Pf growth 48h: inconclusive

Results for CC(NC(=O)Cc1cccs1)C(c1cccs1)N1CCOCC1 (stereo unspecified) ?
Shiga inhibitor: 14.4; Cycloheximide cs: -1.4; HCMV inh: 9.2; Pf growth 48h: 13.1µM*

What do the screens show for `O=C1C(c2c(O)[nH]c3ccccc23)=Nc2ccccc21`?
Shiga inhibitor: 35.9; Cycloheximide cs: 18.2; HCMV inh: 59.8

Results for Cc1cc(C)c(C(=O)/C=C/c2ccc(C(C)C)cc2)c(=O)[nH]1 ?
Shiga inhibitor: -10.0; Pf growth 96h: inconclusive; Cycloheximide cs: -3.3; HCMV inh: -102.9*; Pf growth 48h: inconclusive

What do the screens show for `COc1ccccc1CNC(=O)CCC1N=C2c3ccccc3N=C(SCc3cccc(Cl)c3)N2C1=O` (stereo unspecified)?
HCMV inh: -30.6

Results for CCOC(=O)C1CCCN(C(=O)c2cc(Cl)ccc2NC(=O)C2=C(C)OCCS2)C1 (stereo unspecified) ?
Shiga inhibitor: 26.7; Pf growth 96h: 0.9%; Cycloheximide cs: -1.6; HCMV inh: -8.7; Pf growth 48h: 13.1µM*

How did Cc1ccc(C2(c3ccccc3)NC(=O)N(CC(=O)N3CC(=O)Nc4ccccc43)C2=O)cc1C (stereo unspecified) do in these assays?
Pf growth 96h: 3.7µM*; HCMV inh: -10.2; Pf growth 48h: 2.33µM*

What do the screens show for `O=C(N/N=C/c1ccccn1)c1sc2ccccc2c1Cl`?
Shiga inhibitor: 89.5*; Pf growth 96h: inconclusive; Cycloheximide cs: 43.8*; HCMV inh: -4.9; Pf growth 48h: inconclusive

What do the screens show for `O=C(OCc1ccc(COC(=O)c2ccccn2)cc1)c1ccccn1`?
Shiga inhibitor: 66.3*; Cycloheximide cs: 29.7*; HCMV inh: 11.5; Pf growth 48h: 18.8%

Results for CC(C)NC(=S)N/N=C/c1cccs1 ?
Shiga inhibitor: -7.8; Pf growth 96h: 3.29µM*; Cycloheximide cs: 8.2; HCMV inh: -29.5

How did CCc1ccc(NC(=O)c2cnc3scc(C)n3c2=O)cc1 do in these assays?
Shiga inhibitor: 11.0*; Pf growth 96h: 63.3%; Cycloheximide cs: 34.0*; HCMV inh: -5.0; Pf growth 48h: 52.6%

Results for CC(=O)OC1CC(c2cc(C(C)(C)C)c(O)c(C(C)(C)C)c2)=NO1 (stereo unspecified) ?
Shiga inhibitor: -19.7; Pf growth 96h: 11.9%; Cycloheximide cs: -1.1; HCMV inh: 14.4; Pf growth 48h: -13.0%

How did Brc1cc2c(cc1COc1ccc(-c3nn[nH]n3)cc1)OCO2 do in these assays?
Shiga inhibitor: -48.6; Pf growth 96h: 10.0%; Cycloheximide cs: 29.8*; HCMV inh: -17.8; Pf growth 48h: 15.6%

What do the screens show for `COc1ccc(N2CCN(CC(=O)Nc3cccc(S(=O)(=O)N4CCOCC4)c3)CC2)cc1`?
Shiga inhibitor: -12.2; Pf growth 96h: inconclusive; Cycloheximide cs: 0.7; HCMV inh: -20.3; Pf growth 48h: -22.7%

How did CCCC(=O)Nc1sc2c(c1C#N)CCCCC2 do in these assays?
Shiga inhibitor: 46.7*; Pf growth 96h: 6.7%; Cycloheximide cs: 37.4*; HCMV inh: 70.8; Pf growth 48h: 101.2%

What do the screens show for `O=C(NCCC(=O)N1CCCCC1)c1ccccc1Cl`?
Shiga inhibitor: 14.1; Pf growth 96h: 38.8%; Cycloheximide cs: 0.7; Pf growth 48h: 27.6%

Results for O=c1cc(NCc2ccco2)[nH]c(=O)n1-c1ccc(Br)cc1 ?
Shiga inhibitor: 1.2; Pf growth 96h: 9.28µM*; Cycloheximide cs: -1.3; HCMV inh: inconclusive; Pf growth 48h: -7.0%

Results for COc1ccc(NC(=O)C2=C(C)Nc3c(C(=O)Nc4ccc(C)cc4)cnn3C2c2cccc(Cl)c2)cc1 (stereo unspecified) ?
HCMV inh: -2.0

How did O=C(O)CN1C(=O)/C(=C\c2cccc(OCc3ccccc3F)c2)SC1=S do in these assays?
Shiga inhibitor: 10.1; Pf growth 96h: inconclusive; Cycloheximide cs: 11.0; HCMV inh: -75.6*; Pf growth 48h: 24.8%

What do the screens show for `Cc1cccc(Cn2nc(C)n3c(cc4cc(C)ccc43)c2=O)c1`?
HCMV inh: 9.5

How did O=C1C=C(c2ccccc2Oc2ccccc2)C[C@@H](c2ccc3c(c2)OCO3)C1 do in these assays?
Pf growth 96h: inconclusive; HCMV inh: 0.4; Pf growth 48h: 3.7µM*

How did COc1ccc2cc(CN(CCc3ccccc3)Cc3nnnn3CC3CCCO3)c(=O)[nH]c2c1 (stereo unspecified) do in these assays?
Shiga inhibitor: -8.3; Pf growth 96h: 124.5%; Cycloheximide cs: -2.9; HCMV inh: 6.8; Pf growth 48h: 9.28µM*

Results for Cc1ccc(C(=O)NCc2ccc3c(c2)OCO3)cc1Cl ?
Shiga inhibitor: 40.0; Pf growth 96h: inconclusive; Cycloheximide cs: 18.2*; HCMV inh: 8.7; Pf growth 48h: 15.0%

Results for C=CCOc1c(CNc2ncn[nH]2)cccc1OCC ?
Shiga inhibitor: -0.2; Pf growth 96h: 9.28µM*; Cycloheximide cs: 4.7; HCMV inh: -11.1; Pf growth 48h: -24.4%

Results for CCOC(=O)C1CCCN(S(=O)(=O)c2ccc(-c3cc(C)no3)s2)C1 (stereo unspecified) ?
Shiga inhibitor: -4.1; Pf growth 96h: inconclusive; Cycloheximide cs: 1.6; HCMV inh: inconclusive; Pf growth 48h: inconclusive

Results for O=C(NC1CCSc2ccccc21)c1cccc(OC(F)F)c1 (stereo unspecified) ?
Shiga inhibitor: 21.8; Pf growth 96h: inconclusive; Cycloheximide cs: 13.6; HCMV inh: inconclusive; Pf growth 48h: inconclusive

What do the screens show for `O=C(CN1CCN(S(=O)(=O)N2CCCCC2)CC1)Nc1ccc(Cl)c(Cl)c1`?
Shiga inhibitor: -8.6; Pf growth 96h: -12.2%; Cycloheximide cs: -2.0; HCMV inh: -30.5; Pf growth 48h: -22.9%

Assay outcomes as filed in PubChem BioAssay.
